In PubChem BioAssay (NCI):
Where “and” joins values, the source holds several entries; their conditions need not be identical. Identical values can stand only once. This is part of a sample that, as a whole, favours compounds with a hit. Of some 83,000 tested, about 20% had one in any assay.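 Values shown are percent growth following 48 h exposure of cells in 96-well plates to a single concentration of compound; below 10 was considered active.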 Calls of active or inactive are those of the source.

How the values were obtained:
Assay in all cases: NCI-60 one-dose screen, 48 h (100 = growth as untreated, 0 = no growth, -100 = all killed)
Settings in all cases: 10 µM unless noted
[1] = tested on: SK-MEL-2 melanoma
[2] = tested on: EKVX NSCLC
[3] = tested on: SN12C renal
[4] = tested on: UO-31 renal
[5] = tested on: TK-10 renal
[6] = tested on: ACHN renal
[7] = tested on: CAKI-1 renal
[8] = tested on: A498 renal
[9] = tested on: CCRF-CEM leukemia
[10] = tested on: MOLT-4 leukemia

Row | Structure (SMILES) | growth [1] | growth [2] | growth [3] | growth [4] | growth [5] | growth [6] | growth [7] | growth [8] | growth [9] | growth [10]
1 | O=C(Nc1nc2ccc([N+](=O)[O-])cc2s1)Nc1ccccc1F | 6.45% (active) | 5.56% (active) | 2.55% (active) | 6.12% (active) | 17.9% (inactive) | 1.6% (active) | -8.16% (active) | -18.3% (active) | 15.5% (inactive) | 15.7% (inactive)
2 | Cc1cc(N=C(N)c2ccccc2)ccc1OCCCCCCCCn1ccnc1 | -28.2% (active) | 20.7% (inactive) | 12.7% (inactive) | -30.2% (active) | 32.9% (inactive) | 9.56% (active) | 20.2% (inactive) | 64.6% (inactive) | 12.3% (inactive) | 14.1% (inactive)
3 | O=C(N/N=C/c1occc1Br)c1[nH]c2ccc(Br)cc2c1-c1ccccc1 | -88.8% (active) | -94.1% (active) | -83.8% (active) | -87.1% (active) | -76.5% (active) | -100% (active) | -91.5% (active) | -89.6% (active) | 4.68% (active) | -15.2% (active)
4 | O=C1C=CC(=CC=C2N(Cc3ccc4ccccc4c3)c3ccccc3N2Cc2ccc3ccccc3c2)C=C1 | -12.8% (active) and -12.7% (active) | 33.7% (inactive) and 32.9% (inactive) | 6.94% (active) and 13.3% (inactive) | 103% (inactive) and 98.5% (inactive) | 63.6% (inactive) and 74% (inactive) | 77.2% (inactive) and 78.6% (inactive) | 77.6% (inactive) and 70.8% (inactive) | 106% (inactive) and 109% (inactive) | 21.7% (inactive) and 10.9% (inactive) | 22.5% (inactive) and 17.6% (inactive)
5 | COc1cc(/C=C/C(=O)c2cnn(-c3cc(=O)[nH]c4ccc(C)cc34)c2C)cc(OC)c1OC | -73.1% (active) | -9.39% (active) | 10.4% (inactive) | -45.8% (active) | 37.8% (inactive) | -8.39% (active) | 16.4% (inactive) | 8.36% (active) | -22.2% (active) | -8.06% (active)
6 | N#C/C(=C1/C(=O)Nc2ccccc21)c1nnc(NC(=O)c2ccc(-n3c(=O)[nH]c4ccccc4c3=O)cc2)s1 | 57.7% (inactive) | 38.9% (inactive) | 33.1% (inactive) | 29.5% (inactive) | 84.3% (inactive) | 28.2% (inactive) | 49.2% (inactive) | 133% (inactive) | 7.74% (active) | 0.108% (active)
7 | Cc1ccc(S(=O)(=O)Nc2ccc(-c3ccc4c(c3)NC(=O)/C4=C\c3ccc[nH]3)cc2)cc1 | 105% (inactive) | 35.7% (inactive) | 85.8% (inactive) | 93.9% (inactive) | 98.4% (inactive) | 93.5% (inactive) | 87.3% (inactive) | 112% (inactive) | 62.3% (inactive) | 68.1% (inactive)
8 | Nc1nc(-c2ccccc2)c(N=Nc2ccc(Cl)cc2Cl)s1 | -61.1% (active) | -30.5% (active) | -95% (active) | -20% (active) | -13.9% (active) | -31.2% (active) | -34.3% (active) | -16.8% (active) | -0.55% (active) | -24.6% (active)
9 | Cc1nn(-c2ccccc2)c2nc(C)n(CC(=O)N/N=C/c3cccc([N+](=O)[O-])c3)c(=O)c12 | 101% (inactive) | 76.8% (inactive) | 89.1% (inactive) | 69.7% (inactive) | 103% (inactive) | 104% (inactive) | 88% (inactive) | 95.8% (inactive) | 85.1% (inactive) | 88% (inactive)
10 | COc1ccc(-c2cc(C(=O)Oc3ccc(C=O)cc3OC)nn2-c2ccc(S(C)(=O)=O)cc2)cc1 | 110% (inactive) | 98% (inactive) | 90.7% (inactive) | 78.2% (inactive) | 147% (inactive) | 106% (inactive) | 98.3% (inactive) | 126% (inactive) | 83.6% (inactive) | 86.6% (inactive)
11 | O=C(N/N=C/c1c[nH]c2ccccc12)Nc1ccc(F)c(Cl)c1 | -9.22% (active) | 40.9% (inactive) | 42.1% (inactive) | 37.1% (inactive) | 80.6% (inactive) | 41.7% (inactive) | 32.1% (inactive) | 66.6% (inactive) | 12.9% (inactive) | 10.4% (inactive)
12 | O=C(CSc1nnc(-c2ccc(-c3nc4ccc(Cl)cc4[nH]3)cc2)o1)Nc1ccc(Cl)cc1 | 14.7% (inactive) | 48.4% (inactive) | -11.6% (active) | 30.9% (inactive) | 73.7% (inactive) | -69.3% (active) | -40.3% (active) | 127% (inactive) | 4.89% (active) | 5.53% (active)
13 | Clc1ccc(CNc2nc(SCCN3CCOCC3)nc3c2cnn3CC(Cl)c2ccc(Br)cc2)cc1 (stereo not given) | 33.6% (inactive) | 31.8% (inactive) | 42.7% (inactive) | 28.5% (inactive) | 68.7% (inactive) | 23.5% (inactive) | 45% (inactive) | 106% (inactive) | 19.7% (inactive) | -22.7% (active)
